NR2F2 inh: inhibitors of human COUP-TFII (NR2F2); HEK293T NGFI-A luciferase reporter, luminescence; inhibition, % at 8.6 µM; 370,000 compounds, 0.7% hits; P24468;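 active = inhibition above a per-plate cutoff, mean inhibition of test wells between control levels plus 3 SD, cut at about 38% in these data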;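 also: cells cotransfected with COUP-TFII expression vector driving the NGFI-A reporter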
Target sequence (P24468 whole entry, looked up): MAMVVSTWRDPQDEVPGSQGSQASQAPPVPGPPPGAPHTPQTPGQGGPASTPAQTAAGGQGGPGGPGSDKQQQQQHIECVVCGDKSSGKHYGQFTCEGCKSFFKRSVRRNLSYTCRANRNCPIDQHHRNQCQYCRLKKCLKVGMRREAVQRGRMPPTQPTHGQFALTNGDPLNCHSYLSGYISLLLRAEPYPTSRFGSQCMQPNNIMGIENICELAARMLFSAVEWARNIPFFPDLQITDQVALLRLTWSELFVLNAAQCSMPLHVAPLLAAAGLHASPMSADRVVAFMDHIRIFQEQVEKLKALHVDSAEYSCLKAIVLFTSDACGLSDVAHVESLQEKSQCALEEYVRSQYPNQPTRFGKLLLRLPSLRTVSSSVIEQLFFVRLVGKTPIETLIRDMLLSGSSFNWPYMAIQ
Gli-Sufu antag: blocks Gli-Sufu signaling in a luciferase reporter | Sufu-KO-LIGHT fibroblasts, Gli luciferase reporter luminescence | inhibition, % at 5 µM | 340,000 compounds, 0.74% hits | AID 588413;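 active = inhibition above about 55%, limit read from the data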
SRC3 inh: inhibits human SRC3 coactivator. inhibition, % at 3.6 µM. 360,000 compounds, 0.17% hits. Q9Y6Q9. HEK293 GAL4-SRC3 luciferase reporter, luminescence;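 active = inhibition above a per-campaign cutoff, the mean of all compounds plus 3 SD, cut at about 60% in these data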;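 also: higher means less SRC3-driven luciferase light from the GAL4 reporter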
SRC1 inh: inhibits human SRC1 coactivator; 360,000 compounds, 0.12% hits; inhibition, % at 3.6 µM; Q15788; HEK293 GAL4-SRC1 luciferase reporter, luminescence;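 active = inhibition above the campaign mean plus 3 SD, with each screening campaign given its own cutoff, cut at about 60% in these data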
NR5A2 inv ag: inverse agonists of human LRH-1 (NR5A2); O00482; HEK293T StAR-luciferase reporter, LRH-1 transfected, 24 h; inhibition, % at 3.6 µM; 360,000 compounds, 0.13% hits;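 active = inhibition above the mean inhibition of all tested compounds plus 3 SD, cut at about 73% in these data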
NCOA2 inhibitor: human SRC2 (NCOA2) inhibition | 370,000 compounds, 0.17% hits | Q15596 | HEK293 GAL4-SRC2 luciferase reporter, luminescence | inhibition, % at 9 µM;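 active = inhibition above the mean inhibition of all tested compounds plus 3 SD, set per campaign, cut at about 52% in these data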
Gli-Sufu confirm: confirmation of Gli-SUFU pathway antagonists; inhibition, % at 5 µM; AID 602428; 2,500 compounds, 40% hits; shares compounds with Gli-Sufu antag; Sufu-KO-LIGHT cells, Gli luciferase reporter, luminescence;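 active = mean inhibition at 5 µM reaching about 45%, limit read from the data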
Gli cytotox: cytotoxic in Gli-SUFU antagonist counter-screen; shares compounds with Gli-Sufu antag; Sufu-KO-LIGHT cells cytotoxicity, ATP luminescence; cytotoxicity, % at 5 µM; 2,500 compounds, 32% hits; AID 651994;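 active = mean cytotoxicity at 5 µM above about 25%, limit read from the data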;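 also: cells exposed to compound overnight for roughly 16 to 18 hours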
Wnt3a cs: Wnt3a reporter inhibition counter-screen; 2,500 compounds, 20% hits; AID 651995; inhibition, % at 6.25 µM; Wnt-LIGHT cells, Wnt3a-driven luciferase reporter, luminescence; shares compounds with Gli-Sufu antag;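 active = mean inhibition above about 25%, limit read from the data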
VP16 Luc counter: inhibits VP16 reporter, flagging COUP-TFII antagonist hits. 2,500 compounds, 25% hits. inhibition, % at 8.5 µM. HEK293 Gal4-VP16 luciferase reporter, luminescence. shares compounds with NR2F2 inh; in the data active = inhibition above about 13%
COUP-TFII conf: confirmation of human COUP-TFII (NR2F2) inhibitors | inhibition, % at 8.5 µM | shares compounds with NR2F2 inh | AID 687008 | 2,500 compounds, 45% hits | HEK293 NGFI-A luciferase reporter, luminescence;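 active = mean inhibition over three repeats above a set limit taken from the earlier primary screen, cut at about 38% in these data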
Large screens that a line does not name were inactive (follow-up assays come after a bar, where shown); ! = not confirmed by another sample. The list is not random: actives were taken first. Their share in the collection is about 1.3%.

COc1ccc2c(c1)N(C)/C(=C/c1cccc[n+]1C)S2	NR2F2 inh 55.9, Gli-Sufu antag 79.5 | Gli-Sufu confirm 84.4 | Gli cytotox 35.9 | Wnt3a cs 29.4 | VP16 Luc counter inactive | COUP-TFII conf inactive
COc1cccc(CN(C)C(=O)c2cc(COc3ccc4ncccc4c3)on2)c1	NR2F2 inh 72.7, Gli-Sufu antag 56.9 | Gli-Sufu confirm 57.4 | Gli cytotox inactive | Wnt3a cs 27.3 | VP16 Luc counter inactive | COUP-TFII conf 55.5
CC(C)C[C@H]1CNC(=O)C(=O)N1C[C@@H]1CCCN1C[C@H](Cc1ccccc1)N1C[C@H](CC(C)C)N(CC2CCCCC2)C(=O)C1=O	none (no result: Gli-Sufu antag, SRC3 inh, SRC1 inh, NR5A2 inv ag)
O=C(NC(c1cccnc1)C(F)(F)F)c1cc(COc2ccc3c(c2)CCCC3)on1 (stereo not drawn)	NR2F2 inh 41.8, Gli-Sufu antag 60.8 | Gli-Sufu confirm 59.1 | Gli cytotox 31.1 | Wnt3a cs inactive | VP16 Luc counter inactive | COUP-TFII conf inactive
O=C(c1cccc(S(=O)(=O)N2CCN(c3ccc(F)cc3)CC2)c1)N1CCCC(C(F)(F)F)C1 (stereo not drawn)	NR2F2 inh 63.0, Gli-Sufu antag 56.6 | Gli-Sufu confirm 62.3 | Gli cytotox 34.1 | Wnt3a cs inactive | VP16 Luc counter inactive | COUP-TFII conf 44.5
COc1ccc(NS(=O)(=O)c2ccc(N3CCCCC3)c(N)c2)cc1	NR2F2 inh 55.9, Gli-Sufu antag 57.9 | Gli-Sufu confirm 73.5 | Gli cytotox 26.9 | Wnt3a cs inactive | VP16 Luc counter inactive | COUP-TFII conf 42.7
Cc1nn(C(C)C)c(C)c1CN1CCCC(C(=O)c2cccc(OC(C)C)c2)C1 (stereo not drawn)	NR2F2 inh 37.5, Gli-Sufu antag 58.7 | Gli-Sufu confirm inactive | Gli cytotox inactive | Wnt3a cs inactive | VP16 Luc counter inactive | COUP-TFII conf inactive
COc1cc(C[C@@H]2C(=O)OC[C@H]2Cc2ccc(OC)c(OC)c2)ccc1O	NR2F2 inh 69.5, Gli-Sufu antag 65.9 | Gli-Sufu confirm 57.3 | Gli cytotox 31.5 | Wnt3a cs 31.8 | VP16 Luc counter inactive | COUP-TFII conf 56.6
CCOc1ccccc1-c1nc(CN2CCCC2c2nccs2)c(C)o1 (stereo not drawn)	none | Gli-Sufu confirm inactive | Gli cytotox inactive | Wnt3a cs inactive
CCOCCCNc1ncnc2c1[nH]c1ccccc12	none
Cc1ccc(CNC(=O)CCS(=O)(=O)Cc2ccc(C)cc2)cc1	none | Gli-Sufu confirm inactive | Gli cytotox inactive | Wnt3a cs inactive
O=C(O)c1ccc2nc(-c3ccccc3)sc2c1	none
COc1ccccc1CNc1nc(NCc2cccs2)nc2ccsc12	none (no result: Gli-Sufu antag)
C=CCn1c(O)c(N=NC(=S)Nc2ccccc2F)c2cc(S(=O)(=O)N3CCOCC3)ccc21	NR2F2 inh 48.6, Gli-Sufu antag 63.7 | Gli-Sufu confirm 56.0 | Gli cytotox 29.2 | Wnt3a cs inactive | VP16 Luc counter inactive | COUP-TFII conf inactive
COc1ccc(-c2nc3ccccc3c(=O)n2Cc2ccccc2)cc1COc1ccc(NC(C)=O)cc1	none (no result: Gli-Sufu antag, SRC3 inh, SRC1 inh, NR5A2 inv ag, NCOA2 inhibitor)
CCCCCCCCN1C(=O)[C@H](CC(=O)NCCC(C)C)C[C@@]2(C(=O)OC)CC(C)(C)CC=C12	none (no result: Gli-Sufu antag, SRC3 inh, SRC1 inh)
O=C(O)CC(Sc1ccc(Cl)cc1)C(=O)Nc1ccccc1 (stereo not drawn)	none (no result: Gli-Sufu antag, SRC3 inh, SRC1 inh, NR5A2 inv ag)
CCCCN(CCCC)CCCNC(=O)Cn1cc(C)c(=O)[nH]c1=O	none (no result: Gli-Sufu antag, SRC3 inh, SRC1 inh, NR5A2 inv ag)
Cc1cc(NC2CCCCC2)nc(NCc2ccccc2)n1	NR2F2 inh 52.4, Gli-Sufu antag 79.5 | Gli-Sufu confirm 57.8 | Gli cytotox 33.5 | Wnt3a cs inactive | VP16 Luc counter inactive | COUP-TFII conf inactive
COc1cccc(C(=O)NCCN2C(=O)C3C4C=CC(C4)C3C2=O)c1 (stereo not drawn)	none (no result: Gli-Sufu antag, SRC3 inh, SRC1 inh, NR5A2 inv ag)
CCCCOCCCNc1ncnc2c1[nH]c1ccccc12	NR2F2 inh 66.5, Gli-Sufu antag 80.7 | Gli-Sufu confirm 82.0 | Gli cytotox 27.2 | Wnt3a cs inactive | VP16 Luc counter 13.6 | COUP-TFII conf 63.3
Cc1ccc(CNc2nc(-c3cccs3)nc3ccccc23)cc1	none | Gli-Sufu confirm inactive | Gli cytotox inactive | Wnt3a cs inactive
CCOc1ccc(-n2c(-c3ccccc3)c[n+]3c2CCC3)cc1	NR2F2 inh 55.1, Gli-Sufu antag 84.6 | Gli-Sufu confirm 87.9 | Gli cytotox 33.0 | Wnt3a cs 41.3 | VP16 Luc counter inactive | COUP-TFII conf inactive
COc1ccc(/C=C2\SC(=S)N(CCCC(=O)N3CCCCC3CCO)C2=O)cc1 (stereo not drawn)	NR2F2 inh 54.3, Gli-Sufu antag 65.7, NCOA2 inhibitor 76.8 | Gli-Sufu confirm inactive | Gli cytotox inactive | Wnt3a cs inactive | VP16 Luc counter 42.3 | COUP-TFII conf inactive
CC(NC(=O)c1cc(COc2ccc3ncccc3c2)on1)c1ccc(F)cc1 (stereo not drawn)	NR2F2 inh 69.1, Gli-Sufu antag 57.8 | Gli-Sufu confirm 63.7 | Gli cytotox 42.9 | Wnt3a cs inactive | VP16 Luc counter inactive | COUP-TFII conf 57.9
COc1ccc(-c2nc(CN3CCN(c4ncnc5ccccc45)CC3)c(C)o2)c(OC)c1	NR2F2 inh 52.1, Gli-Sufu antag 59.7 | Gli-Sufu confirm inactive | Gli cytotox inactive | Wnt3a cs inactive | VP16 Luc counter inactive | COUP-TFII conf 39.6
NC(=O)c1c(-c2ccc(Cl)cc2Cl)csc1NC(=O)Cc1ccccc1	NR2F2 inh 73.5, Gli-Sufu antag 56.5 | Gli-Sufu confirm 61.9 | Gli cytotox inactive | Wnt3a cs inactive | VP16 Luc counter inactive | COUP-TFII conf 53.6
O=C(Cc1ccc(NC(=O)C2CCN(C(=O)CCc3ccccc3)CC2)cc1)Nc1cccc(C(=O)N2CCCC2)c1	none (no result: Gli-Sufu antag, SRC3 inh, SRC1 inh, NR5A2 inv ag)
Cc1nnsc1C(=O)NC1CCCc2c1cnn2-c1ccc(F)cc1F (stereo not drawn)	NR2F2 inh 63.9, Gli-Sufu antag 65.2 | Gli-Sufu confirm 56.4 | Gli cytotox inactive | Wnt3a cs inactive | VP16 Luc counter inactive | COUP-TFII conf 65.8
CC1CCN(C(=O)c2ccc3c(c2NCCO)C(=O)c2ccccc2C3=O)CC1	none
C(=NN1CCCCCC1)c1ccc2ccccc2n1	NR2F2 inh 94.8, Gli-Sufu antag 68.4, SRC3 inh 89.9, SRC1 inh 87.7, NR5A2 inv ag 91.2, NCOA2 inhibitor 83.5 | Gli-Sufu confirm 88.7 | Gli cytotox 73.0 | Wnt3a cs 106.3 | VP16 Luc counter 88.9 | COUP-TFII conf 104.2
Cc1cc(C)c(CN2CCN(C(=O)Cn3cnc4c(NCc5ccccc5)ncnc43)CC2)c(C)c1	NR2F2 inh 80.2, Gli-Sufu antag 59.9 | Gli-Sufu confirm 66.8 | Gli cytotox 41.6 | Wnt3a cs 39.2 | VP16 Luc counter inactive | COUP-TFII conf 70.1

Source: PubChem
